Consider 40 molecules from PubChem BioAssay (Tox21).

Where “and” joins values, the source holds several entries; their conditions need not be identical. Equal values may be shown once. Where a structure was tested more than once in an assay, its records may differ in their call. Calls of active or inactive are those of the source. Entries that show only a call come without a potency. The call rests on the fitted dose curve.
Potency means the concentration at half of the fitted maximal effect.

The nature of this assay: G protein-coupled receptor (GPCR) small molecule agonists, calcium flux assay: HEK293 wild type cell line counter screen (AID 1920065). The settings on record: HEK293 WT calcium flux, fluorescence, agonist mode; series mostly up to 57.6 µM. An excerpt: U.S. Tox21 Program National Center for Advancing Translational Sciences [NCATS] Division of Preclinical Innovation [DPI] U.S. Environmental Protection Agency [EPA] National Institutes of Environmental Health Sciences [NIEHS] National Toxicology Program [NTP] U.S. Food and Drug Administration [FDA] Assay overview: The increased intracellular calcium release that occurred upon G protein-coupled receptor (GPCR) activation led to the frequent use of calcium flux assays to detect GPCR activation. For the purpose of studying and screening compounds that may activate GPCR, receptor-overexpressing models were typically generated using Hek293 wild-type (WT) cells. In order to eliminate the compounds that may have induced calcium release for non-specific activation, a counter-assay utilizing calcium flux on Hek293 WT cells was performed. The data were formulated in order to serve as a control for any calcium flux detection utilizing Hek293 cells with either GPCR overexpression or gene modification. The procurement of Hek293 WT cells from ATCC. Fluorescence intensity can be utilized to determine the activation of the compound in a calcium flux assay. As a counter control, this cell line was utilized to screen the Tox21 10K compound library.
Assay Protocol Summary: Hek293 cells were dispensed at 1500cells/4uL/well in 1536-well black wall/clear bottom plates using a multidrop dispenser. After the assay plates were incubated at a 37 C/5% CO2 incubator for 18 hours, 4 uL of Calcium Dye Solution was added to each well. The plates were incubated at 37 C for 1 hour. For agonist mode, 23 nL of compounds dissolved in DMSO, positive control (ATP) or DMSO only was transferred to the assay plate by a pin tool station. The fluorescence intensity in the plates was measured using FDSS 7000EX kinetic plate reader with a filter set of Ex/Em=480/540 for 3 min at 1 sec intervals. Each test compound was measured at 15 concentrations and in triplicates.
A general note: Calcium assays in cells follow changes in intracellular calcium, usually with a dye or a luminescent sensor.
In the case of `CC/C(=C(\c1ccccc1)c1ccc(OCCN(C)C)cc1)c1ccccc1`, the Potency entry is “inactive”.

Turning to `Cc1ncc[nH]1`, the Potency entry was “inactive”.

On to `C=C(C)C(=O)OCCOC(=O)C(=C)C`, for which the Potency result was “inactive”.

Regarding `O=S(=O)(O)NC1CCCCC1`, the Potency result is “inactive”.

Turning to `O=C(O)c1ccccc1Nc1cccc(C(F)(F)F)c1`, the Potency entry was “inactive”.

With `O=C=NCCCCCCN=C=O`, the Potency result was “inactive”.

For the molecule `Cc1ccc(O)cc1`, the Potency entry was “inactive”.

Take `CCC[C@H](N[C@@H](C)C(=O)N1[C@H](C(=O)O)C[C@@H]2CCCC[C@@H]21)C(=O)OCC`: the Potency result is “inactive”.

Turning to `CCN(CC)C(=O)c1cccc(C)c1`, the Potency entry is “inactive”.

Take `C#CC1(O)CC[C@H]2[C@@H]3CCC4=CCCC[C@@H]4[C@H]3CC[C@@]21C` (stereo not given in full): the Potency entry is “inactive”.

Regarding `COc1ccccc1O`, the Potency result was “inactive”.

As for `Nc1ccc2c(c1)C(=O)c1ccccc1C2=O`, the Potency entry was “inactive”.

With `c1cc(-c2ccncc2)ccn1`, the Potency result was “inactive”.

As to `CC(=O)OC/C=C(\C)CCC=C(C)C`, the Potency result is “inactive”.

Take `CCCCC(CC)COC(=O)CS` (stereo not given): the Potency result was “inactive”.

On to `c1ccc2cc(Nc3ccc(Nc4ccc5ccccc5c4)cc3)ccc2c1`, for which the Potency result was “inactive”.

For `O=C(O)c1cc(C(=O)O)cc(S(=O)(=O)O)c1`, the Potency entry is “inactive”.

As to `CCCCCCCCCCCC[N+](C)(C)Cc1ccccc1`, the Potency entry is “inactive”.

As for `Cc1ccnc2c1NC(=O)c1cccnc1N2C1CC1`, the Potency entry was “inactive”.

In the case of `CC(C)=CCO`, the Potency entry was “inactive”.

`C=C(C)C1CC=C(C)CC1` (stereo not given): the Potency result is “inactive”.

Turning to `C[Si](O[Si](C)(C)C)O[Si](C)(C)C`, the Potency entry is “inactive”.

With `CCCN(CCC)C(=O)SCC`, the Potency entry was “inactive”.

On to `CC(=O)CC(c1ccccc1)c1c(O)c2ccccc2oc1=O` (stereo not given), for which the Potency entry is “inactive”.

Take `CCCOC(=O)c1ccccc1`: the Potency entry was “inactive”.

With `CCN(CC)C(=S)SSC(=S)N(CC)CC`, the Potency result was “inactive and 25.1 µM (active)”.

On to `CC(=O)Nc1cccc(O)c1`, for which the Potency result is “inactive”.

`CN(C)CCN(Cc1cccs1)c1ccccn1`: the Potency entry was “inactive”.

Consider `Cc1cn([C@H]2C=C[C@@H](CO)O2)c(=O)[nH]c1=O`, for which the Potency result was “inactive”.

For `C=CC(C)CCCC(C)(C)O` (stereo not given), the Potency entry was “inactive”.

Take `Cc1ccc(C)c(C)c1`: the Potency result was “inactive”.

In the case of `CC(CCO)CC(C)(C)C` (stereo not given), the Potency result was “inactive”.

As for `CN/C(=C\[N+](=O)[O-])NCCSCc1csc(CN(C)C)n1`, the Potency result is “inactive”.

As to `CS(=O)(=O)c1ccc([C@@H](O)[C@@H](CO)NC(=O)C(Cl)Cl)cc1`, the Potency entry was “inactive”.

In the case of `C=CCOC(=O)CC(C)C`, the Potency result was “inactive”.

Take `NCCCCCCN`: the Potency result was “inactive”.

With `CC(=O)Oc1ccccc1C(=O)O`, the Potency entry is “inactive”.

As to `Clc1ccc(Sc2cc(Cl)c(Cl)cc2Cl)cc1`, the Potency result is “inactive”.

Turning to `CCCCCCOC(C)=O`, the Potency result is “inactive”.

Turning to `CCC1(c2ccccc2)C(=O)NCNC1=O`, the Potency entry is “inactive”.
